Experimental data taken from PubChem BioAssay (Tox21).
Several values for one entry are separate records, joined by “and”; a condition that tells them apart may be missing. Identical values can stand only once. Records with an inconclusive call do not appear. Where a call stands in place of a potency, no number is given. A structure can be active in one record and inactive in another. Activity calls are given as the source filed them. Calls follow the shape of the dose curve; as a rule, active = well fitted inhibition curve with a large enough effect in the repeat runs; inconclusive = weak or mixed curves; inactive = no such curve, though single readings can be large or run the other way.

molecular target: Estrogen receptor (Homo sapiens) (UniProt P03372); test: qHTS assay to identify small molecule antagonists of the estrogen receptor alpha (ER-alpha) signaling pathway using the BG1 cell line in the presence of 0.1 nM 17-beta-estradiol (AID 1259244); conditions: VM7Luc4E2 (BG1) ERE-luciferase, antagonist mode, 0.1 nM E2, 22 h; series mostly up to 92.4 µM; activity change, negative = inhibition: at the top concentration; also: nearly all actives have a fitted effect of over 50% in size
Description: National Center for Advancing Translational Sciences [NCATS]
NIH Chemical Genomics Center [NCGC]
U.S. Environmental Protection Agency [EPA]
National Institutes of Environmental Health Sciences [NIEHS]
National Toxicology Program [NTP]
U.S. Food and Drug Administration [FDA]
Estrogen receptor (ER), a member of the nuclear hormone receptor plays an important role in development, metabolic homeostasis and reproduction. Two subtypes of ER, ER-alpha and ER-beta, have similar expression patterns with some uniqueness in both types. Endocrine disrupting chemicals (EDCs) and their interactions with steroid hormone receptors like ER causes disruption of normal endocrine function. Therefore, it is important to understand the effect of environmental chemicals in ER signaling pathway. For identifying ER antagonists, VM7Luc4E2 cell line was used to screen against Tox21 compound libraries.
VM7Luc4E2 cell line (provided by Denison MS, University of California) endogenously express full-length ER-alpha and is stably transfected with a plasmid containing four estrogen responsive elements (ERE) upstream of a luciferase reporter gene. The current screening for identification of ER-alpha inhibitors against Tox21 compound libraries used lower concentration (0.1 nM) of 17beta-Estradiol as a stimulator.
Tox21 Assay Protocol Summary:
VM7Luc4E2 cells were cultured in phenol red free assay medium containing 10% charcoal stripped FBS for 5 days prior to the assay. The cells were dispensed at 4,000 cells/well in 4 uL of assay medium into white wall/solid-bottom 1536-well plates (Corning Life Sciences, Corning, NY) using a Multidrop Combi (ThermoFisher Scientific, Waltham, MA) dispenser. After the assay plates were incubated at 37C and 5% CO2 for 24 hr, 23 nL of compounds dissolved in DMSO, positive controls or DMSO only was transferred to the assay plates by a Pintool station (Kalypsys, San Diego, CA). The transfer of compounds was followed by the addition of 1 uL of 0.1 nM (final concentration) agonist (17beta-Estradiol)/assay medium using a Flying Reagent Dispenser (FRD, Aurora Discovery, San Diego, CA). The plates were incubated at 37C and 5% CO2 for 22 hr. For luciferase reporter gene assay, 4 uL of ONE-Glo reagent (Promega Corporation, Madison, WI) was added to each well using the FRD and after 30 min incubation at room temperature luminescence intensity was measured using ViewLux plate reader (PerkinElmer, Shelton, CT).
Potency is read from the fitted curve at half-maximal effect.

Sequence of Estrogen receptor (Homo sapiens) (P03372 whole entry, looked up): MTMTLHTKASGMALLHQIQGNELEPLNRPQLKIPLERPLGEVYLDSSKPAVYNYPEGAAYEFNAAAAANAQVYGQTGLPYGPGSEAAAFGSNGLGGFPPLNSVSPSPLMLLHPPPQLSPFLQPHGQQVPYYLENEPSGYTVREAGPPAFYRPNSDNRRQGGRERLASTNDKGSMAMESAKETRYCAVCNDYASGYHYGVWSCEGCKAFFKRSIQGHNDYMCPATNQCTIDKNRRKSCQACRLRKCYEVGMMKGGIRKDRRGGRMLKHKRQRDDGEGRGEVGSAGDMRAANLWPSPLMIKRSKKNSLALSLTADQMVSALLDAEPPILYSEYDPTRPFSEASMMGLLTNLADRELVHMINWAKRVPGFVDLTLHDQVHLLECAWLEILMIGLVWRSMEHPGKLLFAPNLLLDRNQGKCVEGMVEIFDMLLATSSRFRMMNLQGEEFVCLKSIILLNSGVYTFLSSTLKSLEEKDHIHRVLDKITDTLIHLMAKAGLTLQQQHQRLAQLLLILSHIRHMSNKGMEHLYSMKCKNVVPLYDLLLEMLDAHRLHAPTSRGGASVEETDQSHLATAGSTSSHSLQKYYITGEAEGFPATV

Row | Compound | Potency | activity change, negative = inhibition
1 | CCC(O)OC(O)CC (stereo not given) | inactive | –
2 | CC[C@H](C)C(=O)O[C@H]1C[C@@H](C)C=C2C=C[C@H](C)[C@H](CC[C@@H]3C[C@@H](O)CC(=O)O3)[C@H]21 | inactive | –
3 | CC(=O)CC(=O)Nc1ccccc1C | inactive | –
4 | COc1ccc(Nc2ccccc2)c(C)c1 | inactive | –
5 | O=S(=O)(O)c1ccc2ccccc2c1 | inactive | –
6 | C=C(C)C(=O)O[C@H]1C[C@@H]2CC[C@@]1(C)C2(C)C | 2.71 µM (active) and inactive | –
7 | OC[C@H]1O[C@@](CO)(O[C@H]2O[C@H](CO)[C@@H](O)[C@H](O)[C@H]2O)[C@@H](O)[C@@H]1O | inactive | –
8 | CCCCCOC(C)=O | inactive | –
9 | CC(C)(N)CO | inactive | –
10 | Cc1ccc2oc(=O)ccc2c1 | inactive | –
11 | COS(C)(=O)=O | inactive | –
12 | CCCCC(CC)COC(=O)CCCCC(=O)OCC(CC)CCCC (stereo not given) | inactive | –
13 | Fc1ccc(Br)cc1 | inactive | –
14 | OCc1cccnc1 | inactive | –
15 | O=C(O)c1cc(=O)c2c(OCC(O)COc3cccc4oc(C(=O)O)cc(=O)c34)cccc2o1 | inactive | –
16 | COc1cc(Cc2cnc(N)nc2N)cc(OC)c1OC | inactive | –
17 | Cc1ccc(N(C)C)cc1 | inactive | –
18 | O=S1(=O)CC=CC1 | inactive | –
19 | CC(=O)Nc1cccc(O)c1 | inactive | –
20 | c1ccc2scnc2c1 | inactive | –

Row | Compound | Potency | activity change, negative = inhibition
21 | CCCCCCOCCO | inactive | –
22 | CCCCCCCCCC | inactive | –
23 | CCCCCCCCCCCCS | inactive | –
24 | O=C(O)c1cc(O)c(O)c(O)c1 | – | 4.64% [at 42.5 µM] (inactive)
25 | C/C=C1/CC2C=CC1C2 (stereo not given) | inactive | –
26 | CC(O)COCC(C)O (stereo not given) | inactive | –
27 | CC(=O)OCC(=O)[C@@]12N=C(C)O[C@@H]1C[C@H]1[C@@H]3CCC4=CC(=O)C=C[C@]4(C)[C@H]3[C@@H](O)C[C@@]12C | inactive | –
28 | CCN(CC)CCCC(C)Nc1ccnc2cc(Cl)ccc12 (stereo not given) | – | 35.5% [at 8.39 µM] (inactive) and -0.903% [at 19 µM] (inactive)
29 | CC(=O)c1ccccc1 | inactive | –
30 | CC1=CCC2CC1C2(C)C (stereo not given) | inactive | –
31 | O=C(O)c1ccc2c(c1)C(=O)OC2=O | inactive | –
32 | C#CCN(C)Cc1ccccc1 | inactive | –
33 | CCN(CC)c1ccc(C(=O)c2ccccc2C(=O)O)c(O)c1 | inactive | –
34 | O=[N+]([O-])c1ccc(/C=C/c2ccc([N+](=O)[O-])cc2S(=O)(=O)O)c(S(=O)(=O)O)c1 | inactive | –
35 | Cc1cc(C)c(C)cc1C | inactive | –
36 | CC1=C(C)S(=O)(=O)CCS1(=O)=O | inactive | –
37 | C=C(C)C(=O)Nc1ccc(Cl)c(Cl)c1 | 69.3 µM (active) | –
38 | CCCCCCCC(=O)OC | inactive | –
39 | CCc1cccc(C)c1N | inactive | –
40 | Cc1cnc(C(=O)NCCc2ccc(S(=O)(=O)NC(=O)NC3CCCCC3)cc2)cn1 | inactive | –
